Test results reported in PubChem BioAssay (NCATS).
Results filed as inconclusive are left out. The source made the active and inactive calls. Calls follow the shape of the dose curve; as a rule, active = well fitted inhibition curve with a large enough effect; inconclusive = small, poorly fitted or top-dose-only effect; inactive = flat fitted curve, though single readings scatter.

tested on: PC15; test: qHTS profiling for inhibitors of Plasmodium falciparum proliferation (AID 504749);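 also: 0% = DMSO vehicle and full inhibition = artemisinin control; nearly all actives have a fitted effect of over 60% in size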; settings: P. falciparum in erythrocytes, SYBR Green DNA, 72 h; series mostly up to 28.7 µM; activity, negative = inhibition: at the top concentration
Method in brief: (§1)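 P. falciparum-infected erythrocytes (0.3% parasitemia, 2.5% hematocrit) incubated with compound 72 h at 37 C, 5% CO2. Parasite DNA detected by SYBR Green after lysis, overnight at room temperature; normalised to 0.29 uM artemisinin and DMSO.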

SMILES | activity, negative = inhibition
NNC(=O)CP(=O)(c1ccccc1)c1ccccc1 | 2.99% (inactive)
Nc1ncnc2c1ncn2[C@@H]1O[C@H](COP(=O)(O)O)[C@@H](O)[C@H]1O | -6.47% (inactive)
CC1CCc2cc(F)cc3c(=O)c(C(=O)O)cn1c23 (stereo unspecified) | 5.43% (inactive)
O=C(O)c1cc(=O)c2ccccc2o1 | 4.46% (inactive)
C=CCSCC1Nc2cc(Cl)c(S(N)(=O)=O)cc2S(=O)(=O)N1 (stereo unspecified) | -1.99% (inactive)
O=C(O)Cc1ccc(CCNS(=O)(=O)c2ccc(Cl)cc2)cc1 | 12.2% (inactive)
CC[N+](CC)(CC(=O)Nc1c(C)cccc1C)Cc1ccccc1 | 3.44% (inactive)
O=c1[nH]c(=O)c2ccccc2o1 | 3.31% (inactive)
O=C(O)c1ccccc1OP(=O)(O)O | 7.27% (inactive)
O=S1(=O)OC(c2ccc(O)cc2)(c2ccc(O)cc2)c2ccccc21 | 6% (inactive)
COc1ccc(C(=O)N2CCN(CC(=O)N3CCOCC3)CC2)cc1 | 4.76% (inactive)
OCC(O)CS (stereo unspecified) | 2.61% (inactive)
CN1CCN(C(=O)C2CCCCC2)CC1 | -1.73% (inactive)

tested on: PC26; test: as above; settings: P. falciparum in erythrocytes, SYBR Green DNA, 72 h; series mostly up to 28.7 µM; activity, negative = inhibition: at the top concentration
Method in brief: as §1

SMILES | activity, negative = inhibition
CC(=O)Nc1ccccc1 | 4.45% (inactive)
O=C(/C=C/c1ccccc1)OCc1ccccc1 | 4.42% (inactive)
c1ccc2[nH]ccc2c1 | -0.0554% (inactive)
NC(N)=NS(=O)(=O)c1ccc(N)cc1 | -3.71% [at 12.8 µM] (inactive)
Cc1ccc(S(=O)(=O)NC(=O)NC2CCCCC2)cc1 | 0.23% (inactive)
C[C@H]1COc2c(C3(N)CC3)c(F)cc3c(=O)c(C(=O)O)cn1c23 | -5.72% (inactive)
Cc1c(NC(C)C)c(=O)n(-c2ccccc2)n1C | -4.03% (inactive)
CCCCCC(N)=O | 9.45% (inactive)
Cn1c(=O)c2c(ncn2CCO)n(C)c1=O | -4.48% (inactive)
CC(C)c1cc2c(cc1S(=O)(=O)O)[C@@]1(C)CCC[C@@](C)(C(=O)O)[C@@H]1CC2 | 5.19% (inactive)
O=C(NCCCN1CCOCC1)c1ccc(Cl)cc1 | -7.28% (inactive)
COc1ccccc1OC(=O)Oc1ccccc1OC | -15.6% (inactive)
OCc1ccc(Cl)cc1Cl | -1.86% (inactive)
CC(=O)Nc1cccc(O)c1 | -1.23% (inactive)
FC(F)(F)C(Cl)Br (stereo unspecified) | -14.1% (inactive)
Cc1c(N(C)C)c(=O)n(-c2ccccc2)n1C | -1.83% (inactive)
COC(=O)c1cccnc1 | -8.73% (inactive)
CCN(CC)CC1CCCCN1CC(=O)N1c2ccccc2C(=O)Nc2cccnc21 (stereo unspecified) | -0.0196% (inactive)
Cc1cccc(Nc2ccccc2C(=O)O)c1C | 19.5% (inactive)

SMILES | activity, negative = inhibition
COc1ccccc1Oc1c(NS(=O)(=O)c2ccc(C(C)(C)C)cc2)nc(-c2ncccn2)nc1OCCO | -1.75% (inactive)
CCc1nnc(NS(=O)(=O)c2ccc(N)cc2)s1 | -2.02% (inactive)
Cc1c(C(=O)NCCO)[n+](=O)c2ccccc2n1[O-] | 4.04% (inactive)
O=C1c2cccc(O)c2C(=O)c2c(O)cccc21 | 3.89% (inactive)
CCCCCCCC(=O)OCC(COC(=O)CCCCCCC)OC(=O)CCCCCCC | 0.639% (inactive)
NNC(=O)CP(=O)(c1ccccc1)c1ccccc1 | 0.416% (inactive)
Nc1ncnc2c1ncn2[C@@H]1O[C@H](COP(=O)(O)O)[C@@H](O)[C@H]1O | 3.03% (inactive)
CC1CCc2cc(F)cc3c(=O)c(C(=O)O)cn1c23 (stereo unspecified) | 0.537% (inactive)
O=C(O)c1cc(=O)c2ccccc2o1 | -0.026% (inactive)
C=CCSCC1Nc2cc(Cl)c(S(N)(=O)=O)cc2S(=O)(=O)N1 (stereo unspecified) | -0.0504% (inactive)
O=C(O)Cc1ccc(CCNS(=O)(=O)c2ccc(Cl)cc2)cc1 | -4.28% (inactive)
CC[N+](CC)(CC(=O)Nc1c(C)cccc1C)Cc1ccccc1 | 2.72% (inactive)
O=c1[nH]c(=O)c2ccccc2o1 | -0.0521% (inactive)
O=C(O)c1ccccc1OP(=O)(O)O | -8.82% (inactive)
O=S1(=O)OC(c2ccc(O)cc2)(c2ccc(O)cc2)c2ccccc21 | -0.143% (inactive)
COc1ccc(C(=O)N2CCN(CC(=O)N3CCOCC3)CC2)cc1 | 3.25% (inactive)
OCC(O)CS (stereo unspecified) | 2.67% (inactive)
CN1CCN(C(=O)C2CCCCC2)CC1 | 0.627% (inactive)

tested on: PC49; test: as above; settings: P. falciparum in erythrocytes, SYBR Green DNA, 72 h; series mostly up to 28.7 µM; activity, negative = inhibition: at the top concentration
Method in brief: as §1

SMILES | activity, negative = inhibition
CC(=O)Nc1ccccc1 | 20.9% (inactive)
O=C(/C=C/c1ccccc1)OCc1ccccc1 | 15.9% (inactive)
c1ccc2[nH]ccc2c1 | -1.07% (inactive)
NC(N)=NS(=O)(=O)c1ccc(N)cc1 | 16.5% [at 12.8 µM] (inactive)
Cc1ccc(S(=O)(=O)NC(=O)NC2CCCCC2)cc1 | 3.47% (inactive)
C[C@H]1COc2c(C3(N)CC3)c(F)cc3c(=O)c(C(=O)O)cn1c23 | 5.65% (inactive)
Cc1c(NC(C)C)c(=O)n(-c2ccccc2)n1C | 5.42% (inactive)
CCCCCC(N)=O | 6.69% (inactive)
Cn1c(=O)c2c(ncn2CCO)n(C)c1=O | 1.52% (inactive)
CC(C)c1cc2c(cc1S(=O)(=O)O)[C@@]1(C)CCC[C@@](C)(C(=O)O)[C@@H]1CC2 | 3.1% (inactive)
O=C(NCCCN1CCOCC1)c1ccc(Cl)cc1 | -12.3% (inactive)
COc1ccccc1OC(=O)Oc1ccccc1OC | 6.03% (inactive)
OCc1ccc(Cl)cc1Cl | 10.9% (inactive)
CC(=O)Nc1cccc(O)c1 | 6.74% (inactive)
FC(F)(F)C(Cl)Br (stereo unspecified) | 13.1% (inactive)
Cc1c(N(C)C)c(=O)n(-c2ccccc2)n1C | 10.1% (inactive)
CCN(CC)CC1CCCCN1CC(=O)N1c2ccccc2C(=O)Nc2cccnc21 (stereo unspecified) | 8.14% (inactive)
Cc1cccc(Nc2ccccc2C(=O)O)c1C | 12.1% (inactive)

SMILES | activity, negative = inhibition
COc1ccccc1Oc1c(NS(=O)(=O)c2ccc(C(C)(C)C)cc2)nc(-c2ncccn2)nc1OCCO | 0.979% (inactive)
CCc1nnc(NS(=O)(=O)c2ccc(N)cc2)s1 | 1.97% (inactive)
Cc1c(C(=O)NCCO)[n+](=O)c2ccccc2n1[O-] | 17.1% (inactive)
O=C1c2cccc(O)c2C(=O)c2c(O)cccc21 | 7.43% (inactive)
CCCCCCCC(=O)OCC(COC(=O)CCCCCCC)OC(=O)CCCCCCC | 8.43% (inactive)
O=C1C(c2[nH]c3ccccc3c2O)=Nc2ccccc21 | -7.31% (inactive)
NNC(=O)CP(=O)(c1ccccc1)c1ccccc1 | 2.71% (inactive)
CC1CCc2cc(F)cc3c(=O)c(C(=O)O)cn1c23 (stereo unspecified) | -12.5% (inactive)
O=C(O)c1cc(=O)c2ccccc2o1 | -0.201% (inactive)
C=CCSCC1Nc2cc(Cl)c(S(N)(=O)=O)cc2S(=O)(=O)N1 (stereo unspecified) | -5.17% (inactive)
O=C(O)Cc1ccc(CCNS(=O)(=O)c2ccc(Cl)cc2)cc1 | 1.91% (inactive)
CC[N+](CC)(CC(=O)Nc1c(C)cccc1C)Cc1ccccc1 | -3.11% (inactive)
O=c1[nH]c(=O)c2ccccc2o1 | 4.51% (inactive)
O=C(O)c1ccccc1OP(=O)(O)O | 18.1% (inactive)
O=S1(=O)OC(c2ccc(O)cc2)(c2ccc(O)cc2)c2ccccc21 | 22.9% (inactive)
COc1ccc(C(=O)N2CCN(CC(=O)N3CCOCC3)CC2)cc1 | 3.52% (inactive)
OCC(O)CS (stereo unspecified) | 6.87% (inactive)
CN1CCN(C(=O)C2CCCCC2)CC1 | -4.86% (inactive)
